According to PubChem BioAssay (NCI):
Several values for one entry are separate records, joined by “and”; a condition that tells them apart may be missing. Equal entries are not always repeated. This is part of a sample that, as a whole, favours compounds with a hit. Of some 79,000 tested, about 15% had one in any assay. Unmarked numbers belong to inactive results. Activity calls are given as the source filed them. Rule as the data show it: active = growth inhibition above about 70%; inactive = the rest.

How the values were obtained:
[1] = NCI Yeast Anticancer Drug Screen. Data for the rad50 strain (AID 155);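 also: 0% = growth of vehicle-only cultures of the same strain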; conditions: S. cerevisiae rad50 strain growth inhibition; at 50.0 µM; stronger effect = higher value
How it was run: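 Relative growth inhibition (compound vs vehicle) was measured in yeast with a defined repair-gene alteration.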

[2] = NCI Yeast Anticancer Drug Screen. Data for the mlh1 rad18 strain (AID 175); conditions: S. cerevisiae mlh1 rad18 strain growth inhibition; at 50.0 µM; stronger effect = higher value
How it was run: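 Vehicle-treated cultures served as the reference for growth inhibition in a yeast strain carrying DNA damage repair alterations exposed to each compound.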

[3] = NCI Yeast Anticancer Drug Screen. Data for the mec2-1 strain (AID 157); conditions: S. cerevisiae mec2-1 strain, at 50.0 µM, stronger effect = higher value
How it was run: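 Vehicle-treated cultures served as reference for growth inhibition of compound-exposed mec2-1 yeast.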

[4] = NCI Yeast Anticancer Drug Screen. Data for the cln2 rad14 strain (AID 165);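 also: 0% = growth equal to vehicle treated cultures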; conditions: S. cerevisiae cln2 rad14 strain, at 50.0 µM, stronger effect = higher value
How it was run: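 Each compound was tested on cln2 rad14 yeast. Inhibition of growth was calculated against vehicle-exposed controls.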

[5] = NCI Yeast Anticancer Drug Screen. Data for the bub3 strain (AID 167); conditions: S. cerevisiae bub3 mutant strain, at 50.0 µM, stronger effect = higher value
How it was run: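 Screening used yeast with an engineered genetic alteration affecting cell cycle control. Compound-exposed cultures were compared with vehicle cultures, and reduced growth was taken as inhibition.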

[6] = NCI Yeast Anticancer Drug Screen. Data for the sgs1 mgt1 strain (AID 161);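 also: 0% = growth of cultures given vehicle only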; conditions: S. cerevisiae sgs1 mgt1 strain, at 50.0 µM, stronger effect = higher value
How it was run: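 Read-out: growth inhibition vs vehicle controls. Cells: mutant yeast strain deficient in DNA damage repair.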

**Q.** Which growth inhibition [1] does the source give for CCCCCCCCCCCCCCCCOc1ccc(C)cc1 here?
**A.** -14.3%

**Q.** And the growth inhibition [2]?
**A.** -27.9%

**Q.** For O=C(O)C1(c2ccc(Cl)cc2)CCCC1, which growth inhibition [1] is on record?
**A.** 12.1%

**Q.** What about the growth inhibition [2] of the same compound?
**A.** 60.6%

**Q.** Which growth inhibition [3] does the source give for CC1=NN(c2ccccc2)C(=O)C1CCC#N (configuration not stated) here?
**A.** -12.9%

**Q.** What about the growth inhibition [2] of the same compound?
**A.** 31.4%

**Q.** With Cc1cc2nn(C3CCCO3)nc2cc1C (configuration not stated) as the compound, how does the growth inhibition [3] read?
**A.** -23.5%

**Q.** What about the growth inhibition [4] of the same compound?
**A.** -15.3%

**Q.** And the growth inhibition [5]?
**A.** -3.8%

**Q.** What about the growth inhibition [2] of the same compound?
**A.** -36.4%

**Q.** For O=C(O)COC1CC(=O)N2c3ccccc3C34CCN5C(=O)C(=O)C(CC53)C1C24 (configuration not stated), which growth inhibition [1] is on record?
**A.** -1.7%

**Q.** And the growth inhibition [2]?
**A.** -9.5%

**Q.** What does the source list for CC(=O)C1=C(C)N2C(=NC3=C(CCc4ccccc43)C2c2ccc(Cl)cc2)S1 (configuration not stated)?
**A.** growth inhibition [3]: -14.6%; growth inhibition [6]: 6.85%; growth inhibition [4]: 6.25%; growth inhibition [5]: -6.9%; growth inhibition [2]: 1.5%

**Q.** For OCc1ccccn1, which growth inhibition [3] is on record?
**A.** 3.45%

**Q.** What about the growth inhibition [6] of the same compound?
**A.** -4.65%

**Q.** And the growth inhibition [5]?
**A.** -3.95%

**Q.** What about the growth inhibition [2] of the same compound?
**A.** 16.7%

**Q.** For C/C=C(/C)N(C(C)=O)N(C(C)=O)c1ccc([N+](=O)[O-])cc1[N+](=O)[O-], which growth inhibition [1] is on record?
**A.** 5.75%

**Q.** And the growth inhibition [2]?
**A.** -3.3%

**Q.** Which growth inhibition [3] does the source give for COc1ccc(-c2cc(=O)c3c(C)cc(O)cc3o2)cc1 here?
**A.** -16.1%

**Q.** What about the growth inhibition [2] of the same compound?
**A.** 37.9%

**Q.** Which results are given for CCOC(=O)c1nc2cc(C)c(C)cc2[nH]c1=O?
**A.** growth inhibition [1]: 5.45%; growth inhibition [2]: -1.85%

**Q.** Which results are given for C[Si](C)(CCl)N[Si](C)(C)CCl?
**A.** growth inhibition [1]: -23.6%; growth inhibition [2]: -6.1%

**Q.** Which results are given for Cc1ccc2nc3c(nc2c1)-c1cccc2cccc-3c12?
**A.** growth inhibition [1]: -18.6%; growth inhibition [2]: -12.4%

**Q.** For Cc1nc2c(Cl)cc(Cl)c(Cl)c2s1, which growth inhibition [3] is on record?
**A.** 5.15%

**Q.** And the growth inhibition [2]?
**A.** 51.1%

**Q.** For CCN(CC)c1cc(C(C)(C)C)cc(C(C)(C)C)c1, which growth inhibition [3] is on record?
**A.** -21.5%

**Q.** And the growth inhibition [2]?
**A.** -11.1%

**Q.** For N=C(N)c1ccc(N=Nc2c(O)ccc3cc(O)ccc23)cc1, which growth inhibition [2] is on record?
**A.** -27.5%

**Q.** For OCCOCCOCCOCCO, which growth inhibition [4] is on record?
**A.** -48.1%

**Q.** With CCOC(=O)CC(=O)c1ccccc1 as the compound, how does the growth inhibition [6] read?
**A.** 8.9% and -0.85%

**Q.** What about the growth inhibition [4] of the same compound?
**A.** 10.8% and 11.1%

**Q.** Which growth inhibition [6] does the source give for CC(C)n1c2c([n+](C)c1/C=C/c1ccccc1)C(=O)c1ccccc1C2=O here?
**A.** 89.9% (active)

**Q.** What about the growth inhibition [4] of the same compound?
**A.** 88.9% (active)

**Q.** What about the growth inhibition [5] of the same compound?
**A.** 50.4%

**Q.** With CCCCCCCCOC(=O)C(=O)C(C#N)c1ccccc1 (configuration not stated) as the compound, how does the growth inhibition [3] read?
**A.** 6.3%

**Q.** What about the growth inhibition [2] of the same compound?
**A.** 10.2%

**Q.** What does the source list for Cc1ccc(N2C(=O)CC(Sc3ccccc3N)C2=O)cc1 (configuration not stated)?
**A.** growth inhibition [3]: -17.4%; growth inhibition [2]: -9.3%

**Q.** For S=C(NNc1ccccc1)NC1CCCCC1, which growth inhibition [2] is on record?
**A.** -8.6%

**Q.** What does the source list for Cc1ccc(S(=O)(=O)N2CCC(O)(c3ccccc3)CC2)cc1?
**A.** growth inhibition [3]: -36.3%; growth inhibition [2]: -2.7%

**Q.** What does the source list for Cc1c(CNc2ccc(C(=O)NC(CC(=O)O)C(=O)O)cc2)ccc2nc(N)nc(N)c12 (configuration not stated)?
**A.** growth inhibition [4]: 9.35%; growth inhibition [5]: 16.4%

**Q.** Which growth inhibition [3] does the source give for N#C/C(=C1C=C(Br)/C(=N\O)C=C\1Cl)c1ccc(Cl)cc1 here?
**A.** 4.55%

**Q.** What about the growth inhibition [2] of the same compound?
**A.** 27.7%

**Q.** With CCCN1CCc2cc(OC)c(OC)cc2C1Cc1ccc(OC)c(OC)c1 (configuration not stated) as the compound, how does the growth inhibition [3] read?
**A.** -0.2%

**Q.** And the growth inhibition [2]?
**A.** -5.7%

**Q.** Which growth inhibition [3] does the source give for C#Cc1c(-c2c[nH]c3ccccc23)ccc[n+]1C here?
**A.** -36.1%

**Q.** What about the growth inhibition [2] of the same compound?
**A.** -24.4%

**Q.** With O=C1C2C3C=CC(C2C(=O)N1CO)C1C2C(=O)N(CO)C(=O)C2C31 (configuration not stated) as the compound, how does the growth inhibition [2] read?
**A.** 2.2%

**Q.** For O=C(CC(CC(=O)c1ccccc1)c1ccco1)c1ccccc1, which growth inhibition [3] is on record?
**A.** -17.2%

**Q.** What about the growth inhibition [2] of the same compound?
**A.** -8.65%

**Q.** For CC(C)c1cc(C(=O)O)c(O)c(C(C)C)c1.CC(C)c1cc(C(=O)O)c(O)c(C(C)C)c1.[Cu], which growth inhibition [2] is on record?
**A.** 54.6%

**Q.** With CN(C)c1ccc2c(Nc3ccc(NS(C)(=O)=O)cc3)c3ccc(N(C)C)cc3nc2c1 as the compound, how does the growth inhibition [2] read?
**A.** 65.6%

**Q.** Which growth inhibition [3] does the source give for O=C(/C=C(\[O-])c1ccccc1)CCCCCCC(=O)/C=C(\[O-])c1ccccc1.O=C(/C=C(\[O-])c1ccccc1)CCCCCCC(=O)/C=C(\[O-])c1ccccc1.O=C(/C=C(\[O-])c1ccccc1)CCCCCCC(=O)/C=C(\[O-])c1ccccc1.[Y+3].[Y+3] here?
**A.** -3.7%

**Q.** What about the growth inhibition [2] of the same compound?
**A.** -1.85%

**Q.** With Cc1ccc(N2CSC(=S)N(c3ccc(C)cc3)C2)cc1 as the compound, how does the growth inhibition [3] read?
**A.** -25.9%

**Q.** And the growth inhibition [2]?
**A.** 46.6%

**Q.** Which growth inhibition [2] does the source give for CC(=O)NC(C(=O)O)C(C)C.CC(=O)NC(C(=O)O)C(C)C.[NH-]C1CCCCC1[NH-].[Pt+2] (configuration not stated) here?
**A.** 7.05% and 50%

**Q.** What does the source list for O=C(O)CSCc1nc2ccccc2[nH]1?
**A.** growth inhibition [3]: -15.7%; growth inhibition [2]: 41.8%

**Q.** With O=[N+]([O-])c1cccc(S(=O)(=O)OCCOc2ccccc2)c1 as the compound, how does the growth inhibition [3] read?
**A.** 4.15%

**Q.** And the growth inhibition [2]?
**A.** 17.6%

**Q.** For Nc1nc([Se]c2nc(N)nc3c2ncn3C2OC(CO)C(O)C2O)c2ncn(C3OC(CO)C(O)C3O)c2n1 (configuration not stated), which growth inhibition [2] is on record?
**A.** -32.2%

**Q.** For Nc1cc(S(=O)(=O)c2ccc(O)c(N)c2)ccc1O, which growth inhibition [3] is on record?
**A.** -0.85%

**Q.** What about the growth inhibition [2] of the same compound?
**A.** 9.05%

**Q.** For N=C(N)c1ccc(N=NNc2ccc(C(=N)N)cc2)cc1, which growth inhibition [2] is on record?
**A.** 84% (active)

**Q.** With O=C1CCCCCC2=NC12 (configuration not stated) as the compound, how does the growth inhibition [2] read?
**A.** -25.6%

**Q.** Which growth inhibition [2] does the source give for O=C(O)C(=O)C(O)C(O)C(O)CO.O=C(O)C(=O)C(O)C(O)C(O)CO.[NH-]C1CCCCC1[NH-].[Pt+2] (configuration not stated) here?
**A.** -53.1%

**Q.** Which growth inhibition [2] does the source give for [Br][Sn]([CH2][Sn]([Br])([c]1ccccc1)[c]1ccccc1)([c]1ccccc1)[c]1ccccc1 here?
**A.** 81.8% (active)

**Q.** With Cc1ccc(S(=O)(=O)Nc2ccccc2C2Nc3ccccc3C(=O)O2)cc1 (configuration not stated) as the compound, how does the growth inhibition [3] read?
**A.** -7.4%

**Q.** What about the growth inhibition [2] of the same compound?
**A.** -13.1%

**Q.** Which growth inhibition [2] does the source give for NCCSC(C[N+](=O)[O-])c1ccccc1Cl (configuration not stated) here?
**A.** 87.4% (active)

**Q.** Which growth inhibition [3] does the source give for COc1cc(/C=N/N2C(=O)c3ccccc3C2=O)ccc1O here?
**A.** 8.1%

**Q.** And the growth inhibition [2]?
**A.** 25.9%

**Q.** Which growth inhibition [2] does the source give for Nc1ccc2ccc(N)cc2c1 here?
**A.** -33.1%

**Q.** For O=C(O)C(O)C(O)C(OC1OC(CO)C(O)C(O)C1O)C(O)CO.O=C(O)C(O)C(O)C(OC1OC(CO)C(O)C(O)C1O)C(O)CO.[NH-]C1CCCCC1[NH-].[Pt+2] (configuration not stated), which growth inhibition [2] is on record?
**A.** -63.5%

**Q.** With N#CCS(=O)(=O)c1cccc[n+]1[O-] as the compound, how does the growth inhibition [2] read?
**A.** -37.5%

**Q.** What does the source list for Clc1ccc(C(c2cccs2)N2CCNCC2)cc1 (configuration not stated)?
**A.** growth inhibition [3]: -2.75%; growth inhibition [2]: 5.35%

**Q.** Which growth inhibition [2] does the source give for [Cl][Sn]([CH2][Sn]([Cl])([c]1ccccc1)[c]1ccccc1)([c]1ccccc1)[c]1ccccc1 here?
**A.** 82.2% (active)

**Q.** Which results are given for CC1CC2(OC2C)C(=O)OC2CCN(C)C/C=C(/COC(=O)C1(C)O)C2=O (configuration not stated)?
**A.** growth inhibition [6]: 20.9%; growth inhibition [5]: -10.8%; growth inhibition [2]: -52%
